According to PubChem BioAssay (NCI):
Compounds without any hit were thinned out: in the full panel of roughly 83,000, 20% have a hit.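 Testing used 96-well plates and a 48-hour single-concentration exposure. Example: -40 means 40% of the starting cells died.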 Values without a mark were called inactive. Calls of active or inactive are those of the source. How the source made its calls: active means growth percent below 10; inactive means the rest.

Experiments:
Assay in all cases: NCI-60 one-dose screen, 48 h (100 = growth as untreated, 0 = no growth, -100 = all killed)
Conditions in all cases: 10 µM unless noted
[1] = tested on: HCT-15 colon
[2] = tested on: HT29 colon
[3] = tested on: SNB-75 CNS
[4] = tested on: SNB-19 CNS
[5] = tested on: U251 CNS
[6] = tested on: PC-3 prostate
[7] = tested on: SK-MEL-5 melanoma
[8] = tested on: UACC-62 melanoma
[9] = tested on: SK-MEL-28 melanoma

Structure (SMILES) | growth [1] | growth [2] | growth [3] | growth [4] | growth [5] | growth [6] | growth [7] | growth [8] | growth [9]
Cc1ccsc1-c1ccc2c(c1)COC2(CCCN(C)C)c1ccc(F)cc1 (stereo not drawn) | 29% | 17% | 34.9% | 67.9% | 21% | 45.6% | 0.45% (active) | 44.9% | 42.5%
CC(C)(C)c1cc(-n2c(-c3ccc(Cl)cc3)nc3cc(C(=O)Nc4ccc(Cl)cc4)ccc32)n[nH]1 | 39.2% | 89.5% | 60.7% | 60.2% | 53.2% | 33.7% | 44.8% | 39% | 79.7%
CC(C)=CCC[C@](C)(O)[C@H]1CC[C@]2(C)[C@@H]1CC[C@@H]1[C@@]3(C)C/C(=C/c4cccc([N+](=O)[O-])c4)C(=O)C(C)(C)[C@@H]3CC[C@]12C | 83.5% | 55.4% | 0.754% (active) | 96% | 85.7% | 58.2% | 101% | 78.1% | 104%
COc1ccc(/C=C(\C#N)c2cc3ccccc3n2C(C)=O)cc1 | 41% | 68.8% | 74% | 87.2% | 87.1% | 84.6% | 92.2% | 74.1% | 87.2%
CC(C)=CCC[C@](C)(O)[C@H]1CC[C@]2(C)[C@@H]1CC[C@@H]1[C@@]3(C)C/C(=C/c4ccc(Br)cc4)C(=O)C(C)(C)[C@@H]3CC[C@]12C | 85.4% | 77% | -50.3% (active) | 95.2% | 86.9% | 70.5% | 96.8% | 78.6% | 100%
COc1ccc(/C=C2\N=C(c3ccccc3)N(c3cc(OC)c(OC)cc3C(=O)N3N=C(C)CC3=O)C2=O)cc1 | 90% | 99.7% | 87.6% | 99.5% | 102% | 89.4% | 77.3% | 65.5% | 95.2%
Oc1ccccc1/C=N\NC(=S)Nc1ccc(F)cc1 | 21.8% | 39.1% | 43.1% | 36% | 27.7% | 40% | 6.1% (active) | 2.27% (active) | 30.8%
O=C1NC(=Nc2ccc(S(=O)(=O)Nc3nccs3)cc2)S/C1=C\c1coc2ccccc2c1=O | 104% | 97.6% | 55.9% | 98.5% | 102% | 95% | 103% | 99.5% | 111%
N#Cc1c(-c2ccco2)nc2c(c(-c3ccccc3)nn2-c2ccccc2)c1-c1ccc(O)cc1 | 38.4% | 30.2% | 71.1% | 95.9% | 61.6% | 23.8% | 87.1% | 89.2% | 74.7%
C#Cc1cccc(NC(=O)C2CCCN(C(=O)CCl)C2)c1 (stereo not drawn) | 25.2% [8.25 µM] | 83.9% [8.25 µM] | 91.9% [8.25 µM] | 85.7% [8.25 µM] | 72% [8.25 µM] | 96.2% [8.25 µM] | 19.4% [8.25 µM] | 44.2% [8.25 µM] | 102% [8.25 µM]
C[C@H]1[C@H]2C3=CC[C@@H]4[C@@]5(C)C/C(=C/c6ccco6)C(=O)C(C)(C)[C@@H]5CC[C@@]4(C)[C@]3(C)CC[C@@]2(C(=O)N2CCOCC2)CC[C@@H]1C | 40.2% | 28.9% | 99.4% | 71.3% | 49.1% | 39.1% | 72.1% | 60.5% | 69.7%
COc1cc(OC)c2c(c1)c1nc3cc(C)c(C)cc3nc1n2CCN(C)C | 77.2% | 85.8% | 74.6% | 89.1% | 90.9% | 85.3% | 94.4% | 94.3% | 104%
CC(=O)O[C@H]1CC[C@@]2(C)[C@@H](CC[C@@H]3[C@@H]2CC(=O)[C@@]2(C)[C@H]3C[C@@H](C3CCCC3=O)[C@@H]2C(C)=O)C1 (stereo partly drawn) | 106% | 95.6% | 97.4% | 94.2% | 102% | 93.1% | 108% | 91.6% | 113%
O=C1OC(c2ccc(Cl)c(Cl)c2)=C/C1=C/c1cccc([N+](=O)[O-])c1 | 99.1% | 93.7% | 92.9% | 94.9% | 99.2% | 97.9% | 102% | 88.7% | 105%
COc1ccc(-c2c(-c3nc4ccc(N5CCOCC5)cc4[nH]3)[nH]c(C)c2C(C)=O)cc1 | 3.79% (active) | 20.8% | 1.76% (active) | 39.7% | 54.3% | 48.7% | 22.2% | 15.7% | 45.8%
N=C(N)c1ccc(S(N)(=O)=O)cc1 | 104% | 105% | 96.1% | 99.1% | 99.4% | 98.4% | 95.3% | 99.2% | 104%
CC1(C)C=CC[C@]2(C)[C@H]3CC[C@@H]4[C@H]5[C@H](C(=O)/C=C/c6cccnc6)CC[C@]5(CO)CC[C@@]4(C)[C@]3(C)CC[C@@H]12 | -61.7% (active) | -28% (active) | -89.8% (active) | -90.4% (active) | -90.8% (active) | -41.1% (active) | -99.3% (active) | -63.2% (active) | -92% (active)
CC(c1ccccc1)N1C(=O)C(C2SC(=S)N(C(C)c3ccccc3)C2=O)SC1=S (stereo not drawn) | 54.9% | 72.5% | 89% | 78.6% | 85% | 84.7% | 99.3% | 77.7% | 86.6%
COc1ccc2[nH]cc(-c3nc(-c4c[nH]c5ncccc45)cs3)c2c1 | -34.8% (active) | 12.1% | 19.5% | 77.4% | 34.8% | 44.2% | 48.2% | 50.4% | 69.9%
COc1ccc(/C=C/C(=O)c2ccc([N+](=O)[O-])cc2)cc1 | 104% | 95.3% | 104% | 96.9% | 97.5% | 92% | 105% | 88% | 112%
O=[N+]([O-])c1cccc(/C=N\Nc2ccccc2)c1 | 58% | 80% | 78.5% | 95.5% | 83.4% | 67% | 92.5% | 4.87% (active) | 103%
Cn1cc(-c2nc(-c3cn(C)c4ncccc34)cs2)c2ccccc21 | 20.4% | 9.24% (active) | 20.9% | 51.4% | 31.8% | 53.6% | 21.9% | 33.2% | 46.5%
O=C(O)c1cccc2c1C(=O)N(c1ccc3c(c1)Cc1ccccc1-3)C2=O | 108% | 99.9% | 91.6% | 111% | 111% | 97.6% | 110% | 112% | 110%
COc1cc2nc(Cl)nc(Nc3cccc(C(=O)/C=C/c4ccc(Cl)cc4)c3)c2cc1OC | 2.93% (active) | 19.6% | 81.3% | 54.6% | 50.7% | 56% | 83.9% | 62.8% | 74.2%
Cn1cc(-c2nc(-c3c[nH]c4ncccc34)cs2)c2cc(F)ccc21 | 19.6% | 19.6% | 31.6% | 53.3% | 36.7% | 33.6% | 51.4% | 47.6% | 60.5%
c1ccc2[nH]c(-c3cc(-c4ccc5c(c4)OCO5)n[nH]3)nc2c1 | 56.7% | 67.5% | 33.8% | 68.3% | 36.6% | 50.4% | 13.2% | 49.7% | 71.3%
CN(C)c1cccc2[nH]c(-c3[nH]ncc3Nc3ccnc(N)n3)nc12 | -17.1% (active) | 0.0531% (active) | -68.7% (active) | -3.76% (active) | -50.1% (active) | 5.95% (active) | -98.9% (active) | -85.1% (active) | -57.3% (active)
